Values joined by “and” are separate entries in the source; they are usually repeats but may differ in a detail not shown here. Equal entries are not always repeated. Some structures have more than one record in an assay (separate samples or runs), and their calls can disagree. Active and inactive are the calls of the source. Entries that show only a call come without a potency. Unless noted, calls come from the whole dose curve; as a rule, active = well fitted curve in the direction sought with a large enough effect in the repeat runs; inconclusive = weak or mixed curves; inactive = no such curve, though single readings can be large; an effect the other way counts as inactive or inconclusive.
Experiments:
[1] = qHTS assay to identify small molecule antagonists of the thyroid receptor (TR) signaling pathway - cell viability counter screen (AID 743064); note: nearly all actives have a fitted effect of over 50% in size; note: potency is the fitted concentration of half-maximal effect
Summary of the method: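 Rat GH3 pituitary tumor cells stably expressing two TR response elements driving luciferase were plated, rested 4 h, then dosed with library compounds and T3 (1 nM final). After 23.5 h at 37 °C, CellTiter-Fluor was added for 30 min and fluorescence recorded.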

[2] = qHTS assay to identify small molecule antagonists of the thyroid receptor (TR) signaling pathway (AID 743065); note: nearly all actives have a fitted effect of over 55% in size; note: potency is the fitted concentration of half-maximal effect
Summary of the method: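 GH3.TRE-Luc rat pituitary cells (two TREs driving luciferase) were dosed with compound, then stimulated with 1 nM T3 (final) for 23.5 h at 37 C. ONE-Glo luminescence was the read-out, with CellTiter-Fluor fluorescence as the cytotoxicity counter-screen.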

[3] = system: thyroid hormone receptor (rat, GH3 cells); assay: qHTS assay to identify small molecule agonists of the thyroid receptor (TR) signaling pathway (AID 743066; calls by dose curve)
[4] = molecular target: Estrogen receptor (Homo sapiens) (UniProt P03372); assay: qHTS assay to identify small molecule antagonists of the estrogen receptor alpha (ER-alpha) signaling pathway (AID 743069; active = well fitted curve in the direction sought with a large enough effect in the signal ratio in the repeat runs, not every such curve was filed as active; inconclusive = weak or mixed curves, or effect the other way; inactive = no such curve, though single readings can be large or run the other way; the % refers to the signal ratio)
Chain of Estrogen receptor (Homo sapiens) (P03372 whole entry, looked up): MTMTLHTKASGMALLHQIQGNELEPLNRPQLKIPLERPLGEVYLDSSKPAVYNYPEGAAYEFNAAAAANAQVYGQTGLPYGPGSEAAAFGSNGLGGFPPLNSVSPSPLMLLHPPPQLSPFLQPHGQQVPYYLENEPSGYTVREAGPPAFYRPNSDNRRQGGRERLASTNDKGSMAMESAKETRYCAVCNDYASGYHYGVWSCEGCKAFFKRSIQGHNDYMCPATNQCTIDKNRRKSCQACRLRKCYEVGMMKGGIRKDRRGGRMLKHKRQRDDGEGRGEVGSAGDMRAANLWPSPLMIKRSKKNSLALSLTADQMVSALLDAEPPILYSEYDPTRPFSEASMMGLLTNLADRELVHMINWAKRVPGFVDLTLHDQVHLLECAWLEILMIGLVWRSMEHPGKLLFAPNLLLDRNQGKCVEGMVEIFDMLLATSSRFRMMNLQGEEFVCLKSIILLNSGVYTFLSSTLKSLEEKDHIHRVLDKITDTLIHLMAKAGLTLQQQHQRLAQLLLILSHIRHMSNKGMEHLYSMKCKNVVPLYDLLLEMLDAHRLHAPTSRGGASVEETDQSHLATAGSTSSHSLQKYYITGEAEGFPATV
Summary of the method: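 Beta-lactamase FRET fluorescence is read after 2 hr at room temperature with LiveBLAzer B/G substrate. Before that, ER-alpha-bla HEK293 cells sit 4 hr after plating, then receive compound plus 17beta-estradiol and incubate 18 hr at 37C.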

[5] = qHTS assay to identify small molecule antagonists of the estrogen receptor alpha (ER-alpha) signaling pathway - cell viability counter screen (AID 743074; calls by dose curve;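 note: HEK293 cells carrying ER-alpha-UAS-bla reporter stimulated with 17beta-estradiol; nearly all actives have a fitted effect of over 45% in size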; note: potency is the fitted concentration of half-maximal effect)
[6] = molecular target: Estrogen receptor (Homo sapiens) (UniProt P03372); assay: qHTS assay to identify small molecule agonists of the estrogen receptor alpha (ER-alpha) signaling pathway (AID 743075; calls by dose curve;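 note: HEK293 GripTite cells with ER-alpha and UAS-driven beta-lactamase reporter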; note: potency is the fitted concentration of half-maximal effect)
[7] = qHTS assay to identify small molecule antagonists of the estrogen receptor alpha (ER-alpha) signaling pathway using the BG1 cell line (AID 743080; calls by dose curve;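 note: BG1 cells stimulated with 17beta-estradiol alongside compound; nearly all actives have a fitted effect of over 25% in size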; note: potency is the fitted concentration of half-maximal effect)
Summary of the method: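 Luciferase inhibition measured with ONE-Glo after 30 min at RT in BG1Luc4E2 cells given test compounds and 17beta-estradiol for 21.5 h at 37 C; CellTiter-Fluor viability read in the same wells beforehand.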

[8] = qHTS assay to identify small molecule antagonists of the estrogen receptor alpha (ER-alpha) signaling pathway using the BG1 cell line - cell viability counter screen (AID 743081);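 note: compound given together with 17beta-estradiol as the ER stimulus; series mostly up to about 70 µM; nearly all actives have a fitted effect of over 45% in size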
[9] = molecular target: Aromatase (Homo sapiens) (UniProt P11511); assay: qHTS assay to identify aromatase inhibitors (AID 743083); note: nearly all actives have a fitted effect of over 55% in size; note: potency is the fitted concentration of half-maximal effect
Chain of Aromatase (Homo sapiens) (P11511 whole entry, looked up): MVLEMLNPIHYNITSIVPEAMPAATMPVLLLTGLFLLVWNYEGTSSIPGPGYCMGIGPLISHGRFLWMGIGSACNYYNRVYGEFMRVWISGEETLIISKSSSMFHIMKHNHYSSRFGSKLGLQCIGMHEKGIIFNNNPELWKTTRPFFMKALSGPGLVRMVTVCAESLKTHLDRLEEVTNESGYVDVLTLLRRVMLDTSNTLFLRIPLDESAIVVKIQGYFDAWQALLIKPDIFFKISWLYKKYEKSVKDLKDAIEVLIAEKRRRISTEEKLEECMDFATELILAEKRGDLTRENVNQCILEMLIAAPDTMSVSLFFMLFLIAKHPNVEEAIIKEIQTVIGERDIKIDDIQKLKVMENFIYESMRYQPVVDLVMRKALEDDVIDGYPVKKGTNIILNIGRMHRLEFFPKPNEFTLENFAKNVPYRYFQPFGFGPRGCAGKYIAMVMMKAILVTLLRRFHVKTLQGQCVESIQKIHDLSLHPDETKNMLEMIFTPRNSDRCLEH

[10] = molecular target: Estrogen receptor (Homo sapiens) (UniProt P03372); assay: qHTS assay to identify small molecule agonists of the estrogen receptor alpha (ER-alpha) signaling pathway using the BG1 cell line (AID 743079); note: nearly all actives have a fitted effect of over 20% in size; note: potency is the fitted concentration of half-maximal effect

With CCOP(=S)(OCC)SCSc1cc(Cl)ccc1Cl the Potency [1] was “inactive”, the Potency [2] was “inactive” and the Potency [3] was “inactive”. For the same molecule, the Potency [4] was “inactive”, the Potency [5] was “inactive” and the Potency [6] was “inactive”. For the same molecule, the Potency [7] was “inactive”, the Potency [8] was “inactive” and the Potency [9] was “inactive”.

For CCCCCCCCCCCC[N+](C)(C)CCOc1ccccc1, the Potency [1] was 13.3 µM (active) and 9.69 µM (active), the Potency [2] was 10.6 µM (active) and 9.69 µM (active) and the Potency [3] was “inactive”. For the same molecule, the Potency [5] was 19 µM (active) and 17.4 µM (active), the Potency [6] was “inactive” and the Potency [7] was “inactive”. For the same molecule, the Potency [8] was “inactive” and the Potency [9] was 21.1 µM (active) and 19.3 µM (active).

For O=[N+]([O-])/C=C/c1ccccc1, the Potency [1] was 13.9 µM (active) and 9.69 µM (active), the Potency [2] was 12.4 µM (active) and 7.7 µM (active) and the Potency [3] was “inactive”. The Potency [5] was “inactive”, the Potency [8] was “inactive” and the Potency [9] was 27.8 µM (active).

With COP(=O)(OC)OC(Br)C(Cl)(Cl)Br (stereo not drawn) the Potency [1] was 54.5 µM (active) and 61.1 µM (active), the Potency [2] was 54.5 µM (active) and 48.6 µM (active) and the Potency [3] was “inactive”. For the same molecule, the Potency [5] was “inactive”, the Potency [6] was 61.7 µM [inconclusive] (active) and inactive and the Potency [10] was “inactive”. The Potency [8] was “inactive” and the Potency [9] was 61.2 µM (active) and 61.1 µM (active).

With C=CCSSCC=C the Potency [1] was “inactive”, the Potency [2] was “inactive” and the Potency [3] was “inactive”. The Potency [5] was “inactive”, the Potency [8] was “inactive” and the Potency [9] was “inactive”.

For Nc1ccc2c(c1)Cc1ccccc1-2, the Potency [1] was “inactive”, the Potency [2] was “inactive” and the Potency [3] was “inactive”. For the same molecule, the Potency [4] was “inactive”, the Potency [5] was “inactive” and the Potency [10] was 4.3 µM (active). For the same molecule, the Potency [8] was “inactive” and the Potency [9] was “inactive”.

In the case of Nc1cc(Cl)cc(C(=O)O)c1Cl, the Potency [1] is reported as “inactive”, the Potency [2] is reported as “inactive” and the Potency [3] is reported as “inactive”. For the same molecule, the Potency [5] was “inactive”, the Potency [8] was “inactive” and the Potency [9] was “inactive”.

In the case of N#CC1(N=NC2(C#N)CCCCC2)CCCCC1, the Potency [1] is reported as “inactive”, the Potency [2] is reported as “inactive” and the Potency [3] is reported as “inactive”. For the same molecule, the Potency [5] was “inactive”, the Potency [8] was “inactive” and the Potency [9] was “inactive”.

For CCC(C)(C)c1ccc(O)c(C(C)(C)CC)c1, the Potency [1] was 12.1 µM (active) and 13.7 µM (active), the Potency [2] was 12.1 µM (active) and 12.2 µM (active) and the Potency [3] was “inactive”. The Potency [4] was “inactive”, the Potency [5] was “inactive” and the Potency [6] was “inactive”. The Potency [10] was “inactive”, the Potency [7] was 61.1 µM (active) and the Potency [9] was 60.4 µM (active) and 30.6 µM (active).

For C[N+](C)(C)CCOC(=O)C(O)(c1ccccc1)c1ccccc1, the Potency [1] was “inactive”, the Potency [2] was “inactive” and the Potency [3] was “inactive”. For the same molecule, the Potency [5] was “inactive”, the Potency [8] was “inactive” and the Potency [9] was “inactive”.

With CC[N+]1(CCOC(=O)C(O)(c2ccccc2)c2ccccc2)CCCCC1 the Potency [1] was “inactive”, the Potency [2] was “inactive” and the Potency [3] was “inactive”. For the same molecule, the Potency [4] was “inactive”, the Potency [5] was “inactive” and the Potency [10] was 8.41 µM (active). For the same molecule, the Potency [7] was “inactive”, the Potency [8] was “inactive” and the Potency [9] was “inactive”.

In the case of CCc1cnc(C2=NC(C)(C(C)C)C(=O)N2)c(C(=O)O)c1 (stereo not drawn), the Potency [1] is reported as “inactive”, the Potency [2] is reported as “inactive” and the Potency [3] is reported as “inactive”. The Potency [5] was “inactive”, the Potency [8] was “inactive” and the Potency [9] was “inactive”.

With Cc1cnc(C2=NC(C)(C(C)C)C(=O)N2)c(C(=O)O)c1 (stereo not drawn) the Potency [1] was “inactive”, the Potency [2] was “inactive” and the Potency [3] was “inactive”. For the same molecule, the Potency [4] was “inactive”, the Potency [5] was “inactive” and the Potency [6] was “inactive”. For the same molecule, the Potency [7] was “inactive”, the Potency [8] was “inactive” and the Potency [9] was “inactive”.

For Clc1ccc2ccccc2c1, the Potency [1] was “inactive”, the Potency [2] was “inactive” and the Potency [3] was “inactive”. The Potency [4] was “inactive”, the Potency [5] was “inactive” and the Potency [6] was “inactive”. For the same molecule, the Potency [7] was “inactive”, the Potency [8] was “inactive” and the Potency [9] was “inactive”.

In the case of c1ccc2c(c1)sc1ccccc12, the Potency [1] is reported as “inactive”, the Potency [2] is reported as “inactive” and the Potency [3] is reported as “inactive”. The Potency [4] was “inactive”, the Potency [5] was “inactive” and the Potency [6] was “inactive”. The Potency [10] was “inactive”, the Potency [7] was “inactive” and the Potency [8] was “inactive”. For the same molecule, the Potency [9] was “inactive”.

For CC(C)OC(=O)Cc1ccccc1, the Potency [1] was “inactive”, the Potency [2] was “inactive” and the Potency [3] was “inactive”. The Potency [4] was “inactive”, the Potency [5] was “inactive” and the Potency [6] was “inactive”. For the same molecule, the Potency [10] was “inactive”, the Potency [7] was “inactive” and the Potency [8] was “inactive”. The Potency [9] was “inactive”.

In the case of C=CC(=O)NC(C)(C)CC(C)=O, the Potency [1] is reported as “inactive”, the Potency [2] is reported as “inactive” and the Potency [3] is reported as “inactive”. The Potency [4] was “inactive”, the Potency [5] was “inactive” and the Potency [6] was “inactive”. For the same molecule, the Potency [10] was “inactive”, the Potency [7] was “inactive” and the Potency [8] was “inactive”. For the same molecule, the Potency [9] was “inactive”.

With Cc1nnc(-c2ccccc2)c(=O)n1N the Potency [1] was “inactive”, the Potency [2] was “inactive” and the Potency [3] was “inactive”. The Potency [4] was “inactive”, the Potency [5] was “inactive” and the Potency [7] was “inactive”. The Potency [8] was “inactive” and the Potency [9] was “inactive”.

In the case of CC(C)(C)c1ccc(CCOc2ncnc3ccccc23)cc1, the Potency [1] is reported as “inactive”, the Potency [2] is reported as “inactive” and the Potency [3] is reported as “inactive”. The Potency [4] was “inactive”, the Potency [5] was “inactive” and the Potency [6] was “inactive”. The Potency [10] was “inactive”, the Potency [7] was “inactive” and the Potency [8] was “inactive”. For the same molecule, the Potency [9] was “inactive”.

In the case of c1ccc2sc(SNC3CCCCC3)nc2c1, the Potency [1] is reported as “inactive”, the Potency [2] is reported as “inactive” and the Potency [3] is reported as “inactive”. For the same molecule, the Potency [4] was “inactive”, the Potency [5] was “inactive” and the Potency [6] was “inactive”. For the same molecule, the Potency [7] was “inactive”, the Potency [8] was “inactive” and the Potency [9] was “inactive”.

For CCCC[P+](CC)(CCCC)CCCC (tested in a mixture with another compound), the Potency [1] was “inactive”, the Potency [2] was “inactive” and the Potency [3] was “inactive”. The Potency [5] was “inactive”, the Potency [8] was “inactive” and the Potency [9] was “inactive”.

In the case of Nc1cccc2ccccc12, the Potency [1] is reported as “inactive”, the Potency [2] is reported as “inactive” and the Potency [3] is reported as “inactive”. For the same molecule, the Potency [4] was “inactive”, the Potency [6] was “inactive” and the Potency [10] was “inactive”. The Potency [7] was “inactive”, the Potency [8] was “inactive” and the Potency [9] was “inactive”.

With C1CCNCC1 the Potency [1] was “inactive”, the Potency [2] was “inactive” and the Potency [3] was “inactive”. For the same molecule, the Potency [4] was “inactive”, the Potency [5] was “inactive” and the Potency [7] was “inactive”. The Potency [8] was “inactive” and the Potency [9] was “inactive”.

In the case of CC(C)(C)N(NC(=O)c1ccc(Cl)cc1)C(=O)c1ccccc1, the Potency [1] is reported as 3.42 µM (active), the Potency [2] is reported as “inactive” and the Potency [3] is reported as “inactive”. The Potency [4] was “inactive”, the Potency [5] was “inactive” and the Potency [6] was “inactive”. The Potency [7] was “inactive” and the Potency [9] was “inactive”.

Reference: PubChem BioAssay (Tox21)
